# Test results published in PubChem BioAssay (NCATS).
# Results filed as inconclusive are left out. Where a call stands in place of a potency, no number is given. A number with no mark means an inactive call. Calls of active or inactive are those of the source. Calls follow the shape of the dose curve; as a rule, active = well fitted inhibition curve with a large enough effect; inconclusive = small, poorly fitted or top-dose-only effect; inactive = no such curve, though single readings can be large or run the other way. Where a SMILES comes first, the peptide text is derived from it. Bridges are numbered along the chain shown (N, C = ends). [ ]: non-standard residue; d: D form. The star is where a group is joined. X1 = CCC(C)C(N)C1=NC(C(=O)*)CS1; dOrn = NCCC[C@@H](N)C(=O)O; 2Abz = Nc1ccccc1C(=O)O
# How the values were obtained:
# [1] = system: Zika virus NS2B-NS3 protease (unlinked complex); experiment: Primary screen GU Rhodamine qHTS for Zika virus inhibitors: Unlinked NS2B-NS3 protease assay (AID 1347159); also: nearly all actives have a fitted effect of over 60% in size
# In short: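 Buffer 10 mM Tris-HCl pH 8.0, 0.01% Tween 20. Unlinked protease 25 nM; compound preincubation 15 min, RT, protected from light. Substrate Rhod110, 1.5 microM; ~15% conversion in 15 min.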
# [2] = system: Zika virus NS2B-NS3 protease (linked construct); experiment: Primary screen NINDS Rhodamine qHTS for Zika virus inhibitors (AID 1347160); also: nearly all actives have a fitted effect of over 55% in size
# In short: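 Aprotinin served as in-plate control. Conditions: 25 nM linked NS2B-NS3, pH 8.0 Tris buffer, titrated compounds, 15 min preincubation and 15 min reaction with 1.5 microM Rhod110 substrate at room temperature.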
# Potency is read from the fitted curve at half-maximal effect.
SMILES,Potency [1],Potency [2],"activity change, negative = inhibition [1]","activity change, negative = inhibition [2]"
COc1ccc(/C=C/C(=O)O[C@@H]2[C@@H](O)[C@H](C)O[C@@H](OC3C4C=COC(O[C@@H]5O[C@H](CO)[C@@H](O)[C@H](O)[C@H]5O)C4C4(CO)OC34)[C@@H]2O)cc1OC (stereo not given in full),inactive,inactive,–,–
COc1c(C(CC(C)C)OC(C)=O)ccc(Oc2c(O)cc(C)cc2/C=C/C(C)=O)c1C(=O)O (stereo not given),7.08 µM (active),11.2 µM (active),–,–
COc1cc(/C=C/c2cc(O)cc(O[C@@H]3O[C@H](CO)[C@@H](O)[C@H](O)[C@H]3O)c2)ccc1O,inactive,inactive,–,–
COc1ccc2c(c1)O[C@H](O[C@@H]1O[C@H](CO)[C@@H](O)[C@H](O)[C@H]1O)C(=O)N2,inactive,inactive,–,–
C=C(C(=O)OC)C1CCC2(C)C(O[C@@H]3O[C@H](CO)[C@@H](O)[C@H](O)[C@H]3O)CC(=O)C(C)C2C1O (stereo not given in full),inactive,inactive,–,–
O=C(/C=C/c1ccc(O)cc1)O[C@H]1[C@@H]2C=CO[C@@H](O[C@@H]3O[C@H](CO)[C@@H](O)[C@H](O)[C@H]3O)[C@@H]2[C@@]2(CO)O[C@@H]12,inactive,inactive,–,–
CC(=O)OC[C@@]12[C@H](O)C[C@]3(C)C(=CCC4[C@@]5(C)CC[C@H](O[C@@H]6O[C@H](C(=O)O)[C@@H](O[C@@H]7O[C@H](CO)[C@@H](O)[C@H](O)[C@H]7O)[C@H](O)[C@H]6O[C@@H]6O[C@H](CO)[C@@H](O)[C@H](O)[C@H]6O)[C@](C)(CO)C5CC[C@]43C)[C@@H]1CC(C)(C)[C@@H](OC(C)=O)[C@@H]2O (stereo not given in full),inactive,inactive,–,–
COc1cc(C2Oc3c(OC)cc(/C=C/C(=O)OC[C@H]4O[C@@H](OC(C)(C)C(=O)O)[C@H](O)[C@@H](O)[C@@H]4O)cc3C2CO)ccc1O (stereo not given in full),inactive,inactive,–,–
COc1cc(N2CCC(O)CC2)ccc1Nc1cc(Nc2ccccc2S(=O)(=O)C(C)C)c2cc[nH]c2n1,inactive,inactive,–,–
CC1=CC(=O)CC(C)(C)C1(O)CCC(C)O (stereo not given),inactive,inactive,–,–
C[C@@H](Nc1cc(NS(=O)(=O)N2CCC2)nc(SCc2cccc(F)c2F)n1)[C@@H](O)CO,inactive,inactive,–,–
C/C(=C/CCC(CO)C1CCC2(C)C3CCC4C(C)(C)C(OC5OC(CO)C(O)C(O)C5O)CC(O)C45CC35CCC12C)COC1OC(CO)C(O)C(O)C1O (stereo not given),inactive,inactive,–,–
COC1=CC(=O)O[C@@H](CCc2ccccc2)[C@@H]1O,inactive,inactive,–,–
CC(C)C(C#N)O[C@@H]1O[C@H](CO[C@@H]2OC[C@](O)(CO)[C@H]2O)[C@@H](O)[C@H](O)[C@H]1O (stereo not given in full),inactive,inactive,–,–
COC(=O)C1=CO[C@@H](O[C@@H]2O[C@H](CO)[C@@H](O)[C@H](O)[C@H]2O)[C@@H]2[C@@H](C(=O)OC)[C@@H](O)C(O)[C@H]12 (stereo not given in full),inactive,inactive,–,–
CC(=O)N(O)CCCCCN1C(=O)CCC1=O,inactive,inactive,–,–
CCC(C)C1NC(=O)C2CCCN2C(=O)C(C(C)C)NC(=O)c2ccccc2NC(=O)C(Cc2ccc(O)cc2)NC(=O)C(C)NC(=O)C(C(C)O)NC1=O (stereo not given) (cyclo([2Abz]VPITAY); configuration not given here),inactive,inactive,–,–
C=CC1C(O[C@@H]2O[C@H](CO)[C@@H](O)[C@H](O)[C@H]2O)OC=C(C(=O)OC)C1Cc1nccc2c1[nH]c1ccccc12 (stereo not given in full),inactive,inactive,–,–
C[C@@H]1CCC2C(C)(C)[C@H](O)CC[C@]2(C)[C@@]12Cc1c(O)cc3c(c1O2)CN(CCO)C3=O (stereo not given in full),inactive,inactive,–,–
NS(=O)(=O)OC[C@@H]1C[C@@H](n2ccc3c(N[C@H]4CCc5ccccc54)ncnc32)C[C@@H]1O,inactive,inactive,–,–
COc1c(OC2OC(CO)C(O)C(O)C2O)ccc(O)c1C(=O)OCc1ccccc1O[C@@H]1O[C@H](CO)[C@@H](O)[C@H](O)[C@H]1O (stereo not given in full),inactive,inactive,–,–
O=C1N(CC2CCCCN2)CCN1c1ccccc1 (stereo not given),inactive,inactive,–,–
COc1cc(C/C(=C/NC(C)=O)N(CC(=O)Cc2ccccc2)C(C)=O)cc2c1OCO2,inactive,inactive,–,–
CC(=O)OC[C@@]12[C@H](O)C[C@@H](C)[C@]3(C[C@@H](c4ccoc4)OC3=O)[C@H]1C[C@H](O)C[C@]21CO1,inactive,inactive,–,–
COCC(=O)N1CCc2cc(-c3csc(NC(=O)c4cc(OC)cc(OC)c4)n3)ccc21,inactive,inactive,–,–
CC(=O)O[C@H](C[C@@H](C)[C@H]1C(=O)[C@H](O)[C@@]2(C)[C@@H]3CCC4C(C)(C)[C@@H](O[C@@H]5OC[C@H](O)[C@H](O)[C@H]5O)CC[C@@]45C[C@@]35CC[C@]12C)[C@@H]1OC1(C)C (stereo not given in full),inactive,inactive,–,–
C#Cc1cnc2[nH]c(=O)n(C(CC)CC)c2n1,inactive,inactive,–,–
O=C(CCCCc1ccc2ccccc2c1)C(F)(F)F,inactive,inactive,–,–
CC1(C)CC2C3=CCC4C5(C)CCC(OC6OC(C(=O)O)C(O)C(O)C6OC6OC(CO)C(O)C(O)C6OC6OC(CO)C(O)C(O)C6O)C(C)(CO)C5CCC4(C)C3(C)CCC2(C)C(OC2OCC(O)C(OC3OC(CO)C(O)C(O)C3O)C2O)C1O (stereo not given),–,–,8.97% [at 19.1 µM],-17% [at 10.7 µM]
CCC(C)C(N)C1=NC(C(=O)N[C@@H](CC(C)C)C(=O)N[C@H](CCC(=O)O)C(=O)N[C@H](C(=O)N[C@H]2CCCCNC(=O)[C@H](CC(N)=O)NC(=O)[C@@H](CC(=O)O)NC(=O)[C@H](Cc3cnc[nH]3)NC(=O)[C@@H](Cc3ccccc3)NC(=O)[C@H]([C@@H](C)CC)NC(=O)[C@@H](CCCN)NC2=O)[C@@H](C)CC)CS1 (stereo not given in full) (X1-L[dE]IK[dOrn]I[dF]H[dD]N; lactam 4-C),inactive,inactive,–,–
